Test results from PubChem BioAssay (EPA / NIEHS).
Where “and” joins values, the source holds several entries; their conditions need not be identical. Identical values can stand only once. Inconclusive results are not listed. Some compounds were tested as several samples or in several runs, with calls that do not always agree. Calls of active or inactive are those of the source. Rule for the calls, unless noted: active = hit-call score of the fitted dose curve at least 0.9, where 1 is the maximum; inactive = score below 0.9.

What was measured:
[1] = read-out: Interleukin-8 (IL8), CXCL8 (gene 3576); test: BSK_3C_IL8: BioMAP Diversity Plus: 3C Assay for Interleukin-8 (IL8) Biomarker Activity (AID 2283020); settings: primary human endothelial cells (HUVEC); actives raise or lower the signal
Summary of the method: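 Using DMSO-treated wells as the baseline, bidirectional curve fitting was applied to ELISA-measured IL-8 from human umbilical vein endothelial cultures sampled 24 h after compound addition.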

[2] = read-out: Thrombomodulin, THBD (gene 7056); test: BSK_3C_Thrombomodulin: BioMAP Diversity Plus: 3C Assay for Thrombomodulin Biomarker Activity (AID 2283029); settings: primary human endothelial cells (HUVEC); actives raise or lower the signal
Summary of the method: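 In a multiplexed primary-cell system, human umbilical vein endothelium received chemical and was assayed 24 h later for thrombomodulin by ELISA. Parallel cultures were SRB-stained (0.1% SRB after 10% TCA fixation, read at 560 nm) to flag cytotoxicity.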

[3] = read-out: Vascular endothelial growth factor receptor 2 (Homo sapiens) (UniProt P35968); test: BSK_4H_VEGFRII: BioMAP Diversity Plus: 4H Assay for Vascular endothelial growth factor receptor 2 (VEGFR2) Biomarker Activity (AID 2283031); settings: primary human endothelial cells (HUVEC); actives raise or lower the signal;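 for AC50: cell-surface VEGFR2 protein level quantified by ELISA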
Summary of the method: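 Primary human umbilical vein endothelial cells (4H system), 24 h exposure; cell-surface VEGFR2 measured by ELISA. Bidirectional fitting versus DMSO; cytotoxicity checked in parallel by SRB total-protein staining.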

[4] = read-out: Monokine induced gamma interferon (MIG), CXCL9 (gene 4283); test: BSK_CASM3C_MIG: BioMAP Diversity Plus: CASM3C Assay for Monokine induced gamma interferon (MIG) Biomarker Activity (AID 2283048); settings: primary human coronary artery smooth muscle cells; actives raise or lower the signal;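 note: MIG protein level measured by ELISA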
[5] = read-out: serum amyloid A (SAA), SAA1 (gene 6288); test: BSK_CASM3C_SAA: BioMAP Diversity Plus: CASM3C Assay for serum amyloid A (SAA) Biomarker Activity (AID 2283049); settings: primary human coronary artery smooth muscle cells; actives raise or lower the signal;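 note: SAA protein level quantified by ELISA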
[6] = read-out: Thrombomodulin, THBD (gene 7056); test: BSK_CASM3C_Thrombomodulin: BioMAP Diversity Plus: CASM3C Assay for Thrombomodulin Biomarker Activity (AID 2283051); settings: primary human coronary artery smooth muscle cells; actives raise or lower the signal;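 note: thrombomodulin protein level measured by ELISA 24 h after dosing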
[7] = read-out: Vascular cell adhesion molecule 1 (VCAM1), VCAM1 (gene 7412); test: BSK_CASM3C_VCAM1: BioMAP Diversity Plus: CASM3C Assay for Vascular cell adhesion molecule 1 (VCAM1) Biomarker Activity (AID 2283055); settings: primary human coronary artery smooth muscle cells; actives raise or lower the signal;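 note: VCAM-1 protein level quantified by ELISA on the cells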
[8] = read-out: Interleukin-8 (IL8), CXCL8 (gene 3576); test: BSK_LPS_IL8: BioMAP Diversity Plus: LPS Assay for Interleukin-8 (IL8) Biomarker Activity (AID 2283078); settings: primary human HUVEC with PBMC; actives raise or lower the signal
Summary of the method: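 Human umbilical vein endothelial cells co-cultured with PBMC, LPS-stimulated, exposed to compound for 24 h. IL-8 quantified by ELISA; fitted in both directions against DMSO, with SRB total-protein staining of parallel cultures for cytotoxicity.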

[9] = read-out: Tissue Factor, F3 (gene 2152); test: BSK_LPS_TissueFactor: BioMAP Diversity Plus: LPS Assay for Tissue Factor Biomarker Activity (AID 2283084); settings: primary human HUVEC with PBMC; actives raise or lower the signal
Summary of the method: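 Human umbilical vein endothelial cells co-cultured with PBMC were dosed with compound. Cell-surface CD142 was measured by ELISA 24 h later. Activity was fitted bidirectionally against DMSO, with SRB total-protein staining in parallel cultures for cytotoxicity.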

[10] = read-out: Monocyte Chemoattractant Protein-1 (MCP1), CCL2 (gene 6347); test: BSK_hDFCGF_MCP1: BioMAP Diversity Plus: hDFCGF Assay for Monocyte Chemoattractant Protein-1 (MCP1) Biomarker Activity (AID 2284285); settings: primary human foreskin fibroblasts
Summary of the method: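 MCP-1 ELISA readout was taken 24 hours after dosing primary human dermal fibroblasts in the hDFCGF system, with DMSO as baseline. Parallel sulforhodamine B staining of total protein tracked overt cytotoxicity.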

[11] = target: Hypoxia-inducible factor 1-alpha (Homo sapiens) (UniProt Q16665); test: ATG_HIF1a_CIS: Attagene CIS-FACTORIAL HepG2 Assay for human Hypoxia Inducible Factor 1 (HIF1A) (AID 2282951); settings: HepG2 Attagene cis-factorial HIF1a reporter transcription; actives raise or lower the signal
Summary of the method: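 Measures endogenous transcription-factor activity through cis-regulated reporter mRNA in HepG2. Cells dosed 24 h; transcripts quantified by RT-PCR with 6-FAM-labelled products separated by capillary electrophoresis; DMSO serves as negative control.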

[12] = target: Heat shock factor protein 1 (Homo sapiens) (UniProt Q00613); test: ATG_HSE_CIS: Attagene CIS-FACTORIAL HepG2 Assay for human Heat Shock Transcription Factor 1 (HSE) (AID 2282953); settings: HepG2 HSE cis-reporter, Attagene RNA transcription; actives raise or lower the signal
Summary of the method: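 HepG2 cells transfected with cis-promoter reporter units sensing endogenous transcription factor activity; reporter mRNA quantified 24 h post-dose by RT-PCR and capillary electrophoresis of 6-FAM-labelled products. Bidirectional fitting against DMSO.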

[13] = target: Paired box protein Pax-6 (Homo sapiens) (UniProt P26367); test: ATG_Pax6_CIS: Attagene CIS-FACTORIAL HepG2 Assay for human Paired Box 6 (PAX6) (AID 2282956); settings: HepG2 CIS-FACTORIAL PAX6 reporter transcription, RNA readout; actives raise or lower the signal
Summary of the method: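 Readout: reporter transcript fluorescence after RT-PCR and capillary electrophoresis. Cells: HepG2, transiently transfected with cis-regulated MRTUs. Exposure 24 h. Gain or loss of signal fitted bidirectionally relative to DMSO.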

[14] = ATG_TGFb_CIS: Attagene CIS-FACTORIAL HepG2 Assay for human Transforming Growth Factor (TGF) (AID 2282967); settings: HepG2 Attagene CIS TGFb reporter, mRNA transcription; actives raise or lower the signal
Summary of the method: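 HepG2 cells transiently transfected with cis-promoter-driven multiple reporter units measure endogenous TF activity; reporter mRNA quantified at 24 h by RT-PCR, FAM labeling, HpaI digestion and capillary electrophoresis. Bidirectional fit vs DMSO.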

[15] = target: human Peroxisome Proliferator-activated Receptor alpha (PPARa), PPARA (gene 5465) (UniProt Q07869); test: ATG_PPARa_TRANS: Attagene TRANS-FACTORIAL HepG2 Assay for human Peroxisome Proliferator-activated Receptor alpha (PPARa) (AID 2283001; active = hit-call score of the fitted dose curve at least 0.9, where 1 is the maximum)
Summary of the method: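 Exposure: 24 h, transiently transfected HepG2 cells. Endpoint: GAL4-UAS reporter mRNA, RT-PCR with capillary electrophoresis fluorescence. Baseline: DMSO; increases fitted.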

[16] = target: Nuclear receptor subfamily 1 group I member 2 (Homo sapiens) (UniProt O75469); test: ATG_PXR_TRANS: Attagene TRANS-FACTORIAL HepG2 Assay for human Pregnane X Receptor (PXR) (AID 2283008; active = hit-call score of the fitted dose curve at least 0.9, where 1 is the maximum)
Summary of the method: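 Trans-factorial format: exogenous NR-Gal4 fusion activity, not endogenous factor, in transfected human HepG2 liver cells. After 24 h dosing, RNA isolated, reverse-transcribed, amplified and resolved by capillary electrophoresis; induction scored versus DMSO.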

[17] = ATG_XTT_Cytotoxicity: Cytotoxicity Assessment in the Attagene TRANS-FACTORIAL HepG2 Assay (AID 2283584; active = hit-call score of the fitted dose curve at least 0.9, where 1 is the maximum)
Summary of the method: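 HepG2 cells transiently transfected with GAL4-UAS multiple reporter units, dosed 24 h; cytotoxicity read by XTT as loss of signal versus DMSO baseline.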

[18] = target: bovine Estrogen Receptor (ER), ESR1 (gene 407238) (UniProt P49884); test: NVS_NR_bER: NovaScreen (NVS) Nuclear Receptor Binding Assay for bovine Estrogen Receptor (ER) (AID 2283345; active = hit-call score of the fitted dose curve at least 0.9, where 1 is the maximum;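 note: actives lower the bound radioligand count which means they displace the ER ligand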)
Summary of the method: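 Scintillation counting of displaced radioligand gave the readout; bovine uterine membrane extract supplied the receptor. Measured 18 h post-dose, normalized to DMSO baseline. Single 25 uM duplicate screen preceded concentration-response follow-up.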

[19] = CCTE_Harrill_HTTr_Viability_MCF7: CCTE's 6-hour Cell Viability Assessment for the High-Throughput Transcriptomics (HTTr) Platform, in MCF-7 cells cultured in DMEM + 10% fetal bovine serum, Harrill Lab (AID 2284010)
Summary of the method: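 Eight-point concentration series, six-hour exposure. Propidium iodide exclusion imaged to assess membrane integrity as a cytotoxicity readout; bidirectional fitting was done with DMSO as negative control and activity baseline.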

[20] = CCTE_Harrill_HTTr_Apoptosis_MCF7: CCTE's 6-hour Apoptosis Assessment for the High-Throughput Transcriptomics (HTTr) Platform, in MCF-7 cells cultured in DMEM + 10% fetal bovine serum, Harrill Lab (AID 2284011)
Summary of the method: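 MCF-7 cells in DMEM + 10% FBS exposed 6 h to chemicals over an eight-point dilution series. Caspase-3/7 activation imaged by high-content CellEvent Green staining; fitted bidirectionally versus DMSO.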

Measured: AC50

Chain of Nuclear receptor subfamily 1 group I member 2 (Homo sapiens) (O75469 whole entry, looked up, the tested form may be a part): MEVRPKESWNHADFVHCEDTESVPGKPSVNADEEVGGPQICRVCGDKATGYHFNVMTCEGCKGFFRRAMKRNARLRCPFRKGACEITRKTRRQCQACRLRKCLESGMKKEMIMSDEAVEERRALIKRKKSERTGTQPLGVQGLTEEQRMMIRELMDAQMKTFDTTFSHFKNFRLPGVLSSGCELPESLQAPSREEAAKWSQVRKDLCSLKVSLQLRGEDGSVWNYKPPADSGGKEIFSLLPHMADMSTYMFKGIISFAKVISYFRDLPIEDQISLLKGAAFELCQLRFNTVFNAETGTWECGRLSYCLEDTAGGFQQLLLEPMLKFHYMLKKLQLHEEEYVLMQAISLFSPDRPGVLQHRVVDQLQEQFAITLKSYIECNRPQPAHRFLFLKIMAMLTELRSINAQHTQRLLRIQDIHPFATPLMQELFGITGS
Chain of Hypoxia-inducible factor 1-alpha (Homo sapiens) (Q16665 whole entry, looked up): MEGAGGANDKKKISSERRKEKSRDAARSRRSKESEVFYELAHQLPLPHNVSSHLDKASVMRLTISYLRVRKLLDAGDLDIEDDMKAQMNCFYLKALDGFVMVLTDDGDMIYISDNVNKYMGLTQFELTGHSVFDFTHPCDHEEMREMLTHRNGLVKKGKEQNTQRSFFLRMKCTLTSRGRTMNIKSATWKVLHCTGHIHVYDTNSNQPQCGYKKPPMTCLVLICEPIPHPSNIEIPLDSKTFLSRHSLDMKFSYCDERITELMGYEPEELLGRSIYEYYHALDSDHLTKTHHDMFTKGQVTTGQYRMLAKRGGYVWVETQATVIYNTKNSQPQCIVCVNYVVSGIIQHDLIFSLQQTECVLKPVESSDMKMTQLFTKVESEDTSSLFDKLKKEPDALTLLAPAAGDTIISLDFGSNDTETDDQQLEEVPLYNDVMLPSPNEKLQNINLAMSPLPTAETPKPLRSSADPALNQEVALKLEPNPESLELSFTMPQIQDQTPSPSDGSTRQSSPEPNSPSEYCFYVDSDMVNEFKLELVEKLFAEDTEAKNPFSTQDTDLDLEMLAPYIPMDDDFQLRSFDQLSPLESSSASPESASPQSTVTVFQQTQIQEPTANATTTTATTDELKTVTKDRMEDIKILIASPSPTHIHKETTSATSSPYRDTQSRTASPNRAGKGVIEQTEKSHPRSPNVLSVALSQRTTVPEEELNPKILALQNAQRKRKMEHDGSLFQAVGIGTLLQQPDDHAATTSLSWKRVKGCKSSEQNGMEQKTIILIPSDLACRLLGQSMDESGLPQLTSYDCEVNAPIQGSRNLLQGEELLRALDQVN
Chain of human Peroxisome Proliferator-activated Receptor alpha (PPARa), PPARA (gene 5465) (Q07869 whole entry, looked up, the tested form may be a part): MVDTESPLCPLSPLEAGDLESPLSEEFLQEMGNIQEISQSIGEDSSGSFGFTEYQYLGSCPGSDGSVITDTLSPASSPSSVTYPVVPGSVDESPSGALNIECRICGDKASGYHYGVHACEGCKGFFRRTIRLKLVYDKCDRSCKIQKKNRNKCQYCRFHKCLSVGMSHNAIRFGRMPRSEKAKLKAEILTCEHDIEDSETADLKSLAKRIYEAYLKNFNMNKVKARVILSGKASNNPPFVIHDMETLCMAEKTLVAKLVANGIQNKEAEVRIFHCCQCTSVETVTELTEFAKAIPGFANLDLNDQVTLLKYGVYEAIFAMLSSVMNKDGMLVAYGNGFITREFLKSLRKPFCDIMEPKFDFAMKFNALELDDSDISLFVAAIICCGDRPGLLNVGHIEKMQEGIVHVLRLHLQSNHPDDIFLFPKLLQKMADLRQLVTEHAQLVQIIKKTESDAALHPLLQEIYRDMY
Chain of bovine Estrogen Receptor (ER), ESR1 (gene 407238) (P49884 whole entry, looked up): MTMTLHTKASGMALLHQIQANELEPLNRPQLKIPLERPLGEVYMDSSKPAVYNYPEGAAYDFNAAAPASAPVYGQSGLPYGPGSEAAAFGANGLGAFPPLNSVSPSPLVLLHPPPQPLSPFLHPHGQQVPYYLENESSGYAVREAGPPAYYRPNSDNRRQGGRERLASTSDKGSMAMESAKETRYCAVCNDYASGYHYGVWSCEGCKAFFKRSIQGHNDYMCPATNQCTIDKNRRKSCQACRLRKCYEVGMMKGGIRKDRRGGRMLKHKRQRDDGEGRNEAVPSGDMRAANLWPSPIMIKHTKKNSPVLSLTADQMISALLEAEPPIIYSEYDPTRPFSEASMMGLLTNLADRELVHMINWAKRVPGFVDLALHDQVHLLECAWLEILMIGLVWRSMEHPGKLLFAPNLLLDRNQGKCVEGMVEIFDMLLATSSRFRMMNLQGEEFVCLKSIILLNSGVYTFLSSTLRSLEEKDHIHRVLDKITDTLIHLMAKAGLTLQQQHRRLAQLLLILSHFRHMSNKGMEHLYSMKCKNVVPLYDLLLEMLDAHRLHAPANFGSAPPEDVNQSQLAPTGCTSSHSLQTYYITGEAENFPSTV
Chain of Paired box protein Pax-6 (Homo sapiens) (P26367 whole entry, looked up): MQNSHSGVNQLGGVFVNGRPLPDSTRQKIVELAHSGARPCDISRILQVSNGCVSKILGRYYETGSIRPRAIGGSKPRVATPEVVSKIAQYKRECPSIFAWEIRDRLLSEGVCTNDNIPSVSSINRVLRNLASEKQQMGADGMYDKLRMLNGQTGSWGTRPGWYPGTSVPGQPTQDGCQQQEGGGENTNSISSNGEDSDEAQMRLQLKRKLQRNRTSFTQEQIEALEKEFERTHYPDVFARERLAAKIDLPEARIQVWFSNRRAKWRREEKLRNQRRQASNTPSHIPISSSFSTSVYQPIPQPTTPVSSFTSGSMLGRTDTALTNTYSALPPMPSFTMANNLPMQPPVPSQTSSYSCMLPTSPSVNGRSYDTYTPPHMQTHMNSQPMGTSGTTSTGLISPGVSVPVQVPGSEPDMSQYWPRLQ
Chain of Heat shock factor protein 1 (Homo sapiens) (Q00613 whole entry, looked up): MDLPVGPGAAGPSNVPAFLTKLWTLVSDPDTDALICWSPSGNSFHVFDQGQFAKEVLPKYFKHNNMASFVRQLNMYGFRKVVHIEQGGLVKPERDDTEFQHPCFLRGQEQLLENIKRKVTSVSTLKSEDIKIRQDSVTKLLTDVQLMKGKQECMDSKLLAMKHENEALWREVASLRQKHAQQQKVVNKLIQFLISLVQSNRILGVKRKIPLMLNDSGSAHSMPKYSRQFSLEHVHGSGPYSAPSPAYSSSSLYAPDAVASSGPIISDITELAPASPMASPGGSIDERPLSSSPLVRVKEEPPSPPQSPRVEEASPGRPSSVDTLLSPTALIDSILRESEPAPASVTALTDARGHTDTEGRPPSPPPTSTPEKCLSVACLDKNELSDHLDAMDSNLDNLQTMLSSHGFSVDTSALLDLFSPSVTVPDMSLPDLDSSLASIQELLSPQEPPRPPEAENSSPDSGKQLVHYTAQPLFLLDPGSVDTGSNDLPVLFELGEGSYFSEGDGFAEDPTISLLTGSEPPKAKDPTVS

OC(C(F)(F)F)(C(F)(F)F)C(O)(C(F)(F)F)C(F)(F)F
inactive: [2] | [5] | [6] | [8] | [10]
active: [1] 39.9 µM and 45.7 µM | [2] 48 µM | [3] 30 µM and 20.5 µM | [4] 39.8 µM and 30 µM | [6] 30 µM | [7] 30 µM | [9] 30 µM | [10] 7.94 µM

COC(=O)/C=C\C(=O)OC
active: [7] 20 µM
not listed: [10] | [18] | [19] | [20]
inactive: all other assays above

CC(=O)CC(=O)OC(C)(C)C
inactive: [18]

C=CN1CCCCCC1=O
inactive: [11] | [12] | [13] | [15] | [16] | [17]

O=[N+]([O-])c1ccc(ON=Cc2cc(Br)c(O)c(Br)c2)c([N+](=O)[O-])c1
inactive: [18]

Nc1nc(N)c2nc(-c3ccccc3)c(N)nc2n1
inactive: [18] | [19] | [20]

COc1cc(CNC(=O)CCCC/C=C/C(C)C)ccc1O
inactive: [1] | [2] | [3] | [4] | [5] | [6] | [7] | [8] | [9] | [19] | [20] | [10]
active: [2] 15.1 µM | [10] 0.508 µM

CCCCC(CC)COC(=O)C=Cc1ccc(OC)cc1 (configuration not stated)
active: [1] 30.8 µM and 28.7 µM | [2] 9.77 µM and 8.63 µM | [3] 31.7 µM | [4] 32.4 µM | [5] 32.3 µM | [7] 14.9 µM | [8] 12.9 µM | [9] 7.72 µM | [10] 8.08 µM
inactive: [3] | [4] | [5] | [6] | [7] | [8] | [9] | [19] | [20] | [10]

c1ccc2c(c1)Oc1ccccc1S2
inactive: [11] | [12] | [13] | [14] | [15] | [16] | [17]

COc1ccccc1Oc1c(NS(=O)(=O)c2ccc(C(C)(C)C)cc2)nc(-c2ncccn2)nc1OCCO
inactive: [1] | [2] | [3] | [4] | [5] | [6] | [7] | [9] | [19] | [20] | [10]
active: [5] 3.97 µM | [6] 7.25 µM | [7] 10 µM | [8] 20 µM and 9.01 µM

CC1(O)CSC(C)(O)CS1 (configuration not stated)
inactive: [18]

[O-][n+]1ccc(Cl)cc1
inactive: [11] | [12] | [15] | [16] | [17]

Cc1cc(O)cc(C)c1Cl
active: [11] 48.4 µM
inactive: [12] | [13] | [14] | [15] | [16] | [17] | [19] | [20]

C1CN(CCOCCN2CCOCC2)CCO1
inactive: [1] | [2] | [3] | [4] | [5] | [6] | [7] | [8] | [9] | [10]
active: [1] 9.48 µM | [4] 1.82 µM | [8] 4.01 µM

CCC(C)=NO
not listed: [10] | [16] | [17] | [18]
inactive: all other assays above

CCC(C)(CCC(C)C)C(=O)O (configuration not stated)
inactive: [11] | [14] | [15] | [16] | [17]

CC(=O)O[C@]1(C(C)=O)CC[C@H]2[C@@H]3C=C(C)C4=CC(=O)CC[C@]4(C)[C@H]3CC[C@@]21C
inactive: [18] | [19] | [20]
